Hits are enriched below; roughly 11% of the tested compounds scored in any of these assays.
Pf growth 96h: Primary qHTS for delayed death inhibitors of the malarial parasite plastid, 96 hour incubation; P. falciparum luciferase reporter growth, 96 h; Potency, µM (highest dose often 28.7 µM), for the others: at the highest dose activity change, negative = inhibition, hits mostly inhibitors; 320,000 compounds, 6.9% hits; AID 504834, 2011
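Plates of compound plus infected erythrocytes (2% hematocrit, 0.05% parasitemia final) incubate 96 hours, 37 C, 5% CO2. Detection reagent added; reduced luminescence from the parasites' luciferase reporter flags inhibition.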
HCV inhibitor: qHTS Assay for Inhibitors of Hepatitis C Virus (HCV). Huh7.5.1 HCVcc-Cre infection, luciferase reporter, 44 h. Potency, µM (highest dose often 41.8 µM), inactives show top-dose activity change, negative = inhibition, hits mostly inhibitors. 340,000 compounds, 3.4% hits. AID 651820, 2012
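Luciferase read-out (15 sec integration) after a 15 min room-temperature substrate step quantifies HCVcc-Cre infection. Cells, 1,000 per well, had compound added 4 h post-plating, then virus at ~0.5 moi, and were cultured 44 h.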
AmpC inh detg: qHTS Inhibitors of AmpC Beta-Lactamase (assay with detergent). AmpC hydrolysis of nitrocefin, absorbance 480 nm, 0.01% Triton. P00811. Potency, µM (doses to about 114 µM), inactives show at the highest dose activity change, negative = inhibition, usual class: inhibitors. AID 485294, 2010. 370,000 compounds, 0.041% hits;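 further: 0% = no-compound wells and -100% = no-enzyme wells; nearly all actives have a fitted effect of over 25% in size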
Target sequence (P00811 whole entry, looked up): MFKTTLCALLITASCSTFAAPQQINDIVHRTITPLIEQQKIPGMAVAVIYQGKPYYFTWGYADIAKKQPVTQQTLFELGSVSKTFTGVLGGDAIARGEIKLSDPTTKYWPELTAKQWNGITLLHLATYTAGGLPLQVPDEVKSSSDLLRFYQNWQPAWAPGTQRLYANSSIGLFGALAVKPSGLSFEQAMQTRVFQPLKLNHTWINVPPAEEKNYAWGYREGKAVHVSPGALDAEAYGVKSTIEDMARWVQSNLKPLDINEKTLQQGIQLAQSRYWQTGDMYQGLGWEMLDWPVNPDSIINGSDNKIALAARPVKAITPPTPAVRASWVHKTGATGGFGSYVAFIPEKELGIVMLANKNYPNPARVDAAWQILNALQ
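AmpC (5.3 nM in the dispensed reagent) in 20 mM phosphate pH 7.0 with 0.01% (detergent screen) or 0.0001% Triton X-100 was preincubated with compounds for 15 min at room temperature. Nitrocefin was then added from an 800 uM solution, and hydrolysis was followed at 480 nm.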
Pf growth 48h: Primary qHTS for delayed death inhibitors of the malarial parasite plastid, 48 hour incubation; 310,000 compounds, 5.9% hits; AID 504832, 2011; Potency, µM (highest dose often 28.7 µM), without a hit: top-dose activity change, negative = inhibition, actives largely listed as inhibitors; P. falciparum luciferase growth in erythrocytes, 48 h
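Cell-based growth assay: transgenic P. falciparum expressing firefly luciferase, cultured in red cells within RPMI 1640 containing 0.5% w/v Albumax, 24 mM bicarbonate and gentamycin. A drop in luciferase activity indicates inhibition.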
AmpC no deterg: qHTS Inhibitors of AmpC Beta-Lactamase (assay without detergent). P00811. AmpC nitrocefin hydrolysis, absorbance 480 nm, 0.0001% Triton. Potency, µM (doses to about 57.1 µM), for inactives: top-dose activity change, negative = inhibition, usual class: inhibitors. 330,000 compounds, 0.52% hits. AID 485341, 2010;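 further: plate controls were no compound for no effect and no enzyme for full effect; nearly all actives have a fitted effect of over 20% in size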
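AmpC (5.3 nM in the dispensed reagent) in 20 mM phosphate pH 7.0 with 0.01% (detergent screen) or 0.0001% Triton X-100 was preincubated with compounds for 15 min at room temperature. Nitrocefin was then added from an 800 uM solution, and hydrolysis was followed at 480 nm.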
AMA1-RON2 inh: qHTS for Inhibitors of AMA1-RON; Towards Development of Antimalarial Drug Lead: Primary Screen. Plasmodium falciparum AMA1 (3D7) - RON2 peptide interaction. AlphaScreen AMA1-biotinylated RON2 peptide binding. Potency, µM (doses to about 58.2 µM), inactives show at the highest dose activity change, negative = inhibition, hits mostly inhibitors. 360,000 compounds, 0.2% hits. AID 720542, 2013;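 further: 0% = vehicle wells and -100% = peptide control; nearly all actives have a fitted effect of over 45% in size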
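AMA1 (3D7) with his tag at 25 nM final met compounds first, then biotinylated RON2 peptide at 25 nM; detection used donor plus acceptor beads, 10 µg/mL apiece, read by AlphaScreen after 30 min at room temperature.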
An asterisk follows results filed as active; ? = inconclusive; nt = no result given; [ ] = dose if it differs, or a comment. The call rests on the fitted dose curve; in most records, active means well fitted curve in the direction sought with a large enough effect; inconclusive means small, poorly fitted or top-dose-only effect, or another doubt; inactive means no such curve, though single readings can be large; an effect the other way counts as inactive or inconclusive. Unless noted, on the % scale 0 is the no-effect control and ±100 the full control effect; potency means the concentration at half of the fitted maximal effect.

SMILES	Pf growth 96h	HCV inhibitor	AmpC inh detg	Pf growth 48h	AmpC no deterg	AMA1-RON2 inh
Cc1ccc(N2C(=O)C(CC(=O)Nc3cccc(F)c3)N(CCc3ccccc3F)C2=O)cc1 (stereo not drawn)	nt	nt	-4%	nt	nt	nt
CCCn1c(=O)c2c(nc3n2CCCN3CCc2ccccc2)n(C)c1=O	?	-25%	-5%	?	81%	-2%
Cc1ccc(N2C(=O)NC(=O)C3(Cc4ccccc4N4CCN(c5ccccc5)CC43)C2=O)cc1 (stereo not drawn)	?	2%	-12%	?	-24%	0%
C[C@H](CO)N1C[C@H](C)[C@@H](CN(C)C(=O)Nc2ccc(C(F)(F)F)cc2)Oc2c(NS(=O)(=O)c3cn(C)cn3)cccc2C1=O	nt	2.8µM*	nt	nt	157%	10%
CC(=O)Nc1ccc(S(=O)(=O)Nc2ccc(S(=O)(=O)N3CCCCCC3)cc2)cc1	nt	0%	-7%	-2%	20µM*	-3%
CSc1nc2c(c(=O)n1-c1ccc(F)cc1)SCC2	0%	-23%	?	-22%	-5%	5%
CCN(CC)C(=O)c1ccc(-c2nnc(Nc3ccc(C(=O)N(C)C)cc3)c3ccccc23)cc1	8%	-17%	-13%	5.9µM*	63%	-1%
C/C(=N\NC(=O)c1cccc(F)c1)c1ccc(Br)s1	3.7µM*	-26%	3%	?	-7%	46%
CC(=O)Oc1ccc2ccccc2c1C(NC(=O)C(C)C)c1cccc([N+](=O)[O-])c1 (stereo not drawn)	nt	?	1%	1.9µM*	30%	-3%
CCC(=O)NC(c1ccc([N+](=O)[O-])cc1)c1c(O)ccc2ccccc12 (stereo not drawn)	?	?	-11%	4.1µM*	-33%	-9%
CCCCCCCCNS(=O)(=O)CCNCc1ccccc1	nt	4%	nt	nt	nt	4%
CCOC(=O)c1cnc2c(OC)cccc2c1N1CCN(c2ccccc2OC)CC1	12%	?	3%	7.4µM*	170%	?
O=c1c2nncn2ccn1-c1ccc(F)c(F)c1	nt	nt	16%	nt	nt	nt
O=S(=O)(c1ccccc1)c1nc(-c2cccs2)oc1SCc1ccccc1F	nt	nt	6%	nt	nt	nt
CCOc1ccccc1CNC(=O)c1cnc2sc(N3CCCC3)nn2c1=O	nt	nt	-5%	nt	nt	nt
Cc1ccc(CNC(=O)CCn2cc(-c3ccc(F)cc3)nc2-c2ccncc2)cc1	?	?	-10%	8.3µM*	152%	7%
CC(=O)c1cccc(NC(=O)C(CC(C)C)NS(=O)(=O)c2ccc3c(c2)CCN3C(C)=O)c1 (stereo not drawn)	nt	nt	1%	nt	nt	nt
CCOc1ccc(NC(=O)CSc2ncc3c(n2)-c2ccc(Cl)cc2N(Cc2ccccc2)S3(=O)=O)cc1	nt	nt	-1%	nt	nt	nt
O=c1[nH]nc(Sc2ncnc3sccc23)n1CCc1ccccc1	9.3µM*	-29%	-2%	10µM*	-27%	25%
COc1ccc(OCC(=O)Nc2ccc(OC)c(S(=O)(=O)N3CCCCC3)c2)cc1	7%	10µM*	1%	-6%	-2%	-9%
CCCCNC(=O)C(C)N(CCN(C)C)C(=O)CCCN1C(=O)NC(c2ccc([N+](=O)[O-])cc2)C(C(=O)OCc2ccccc2)=C1C (stereo not drawn)	nt	22µM*	nt	nt	268%	-7%
CCOCCCn1c(SCc2nc3ccccc3s2)nc2ccccc2c1=O	?	11µM*	9%	?	-9%	18%
COc1ccc(C(=O)c2no[n+]([O-])c2C(=O)c2ccc(OC)cc2)cc1	-20%	?	1%	?	-14%	-3%
CCCC(=O)Nc1ccc(OC[C@@H](O)CNC(C)C)c(C(C)=O)c1	-2%[12.8 µM]	nt	nt	0%[12.8 µM]	nt	nt
O=C(CN1c2ccccc2Sc2ccccc21)NNC(=S)Nc1ccc(Cl)cc1	-16%	35µM*	18%	4%	-48%	20%
SMILES	Pf growth 96h	HCV inhibitor	AmpC inh detg	Pf growth 48h	AmpC no deterg	AMA1-RON2 inh
COc1cc(/C=C/c2ccc3cccc([N+](=O)[O-])c3n2)ccc1OCC#N	-19%	4.5µM*	-10%	-23%	?	?
Cc1cc(C)nc(SCCN(C)C)n1	53%	12%	-3%	9%	-5%	3%
CC(NC(=O)C(=O)N1CCCCC1)C(c1cccs1)N1CCN(c2ccccc2F)CC1 (stereo not drawn)	1.3µM*	5%	0%	?	140%	6%
COc1cccc(CNC(=O)c2sc3nc[nH]c(=O)c3c2C)c1	nt	nt	-9%	nt	nt	nt
COC(=O)c1ccc(-n2c(C)cc(/C=N/Nc3nc(C)cc(=O)[nH]3)c2C)cc1	13µM*	?	-4%	8.3µM*	7%	89%
Cc1nn(Cc2c(Cl)cccc2Cl)c(C)c1NC(=O)c1cc(C(C)C)on1	9.3µM*	?	?	nt	39%	0%
COc1cc(-c2cc3n(C)c(C)c(CCC(=O)NC4CCCCC4)c(=O)n3n2)cc(OC)c1OC	nt	nt	-6%	nt	nt	nt
COc1ccc(-n2nc(C(=O)NCC(=O)NCCC3=CCCCC3)c3ccccc3c2=O)cc1OC	9.3µM*	?	-1%	?	112%	2%
CC(C(Sc1ccccc1N)c1ccccc1)[N+](=O)[O-] (stereo not drawn)	0%	7%	-5%	2.6µM*	-24%	-5%
CN1CCN(c2ccccc2NC(=O)c2ccc(-c3cccc([N+](=O)[O-])c3)o2)CC1	?	5.6µM*	-6%	10µM*	-5%	-29%
COC(=O)C1C(=O)c2c([nH]c(C(=O)OC3CCCC3C)c2C)CC1C (stereo not drawn)	19%	?	?	15%	7.1µM*	-6%
COc1ccccc1C(=O)OCc1cc(=O)n2nc(C(C)C)sc2n1	nt	nt	4%	nt	nt	nt
COc1cc(NC(=O)CSc2nc3nc(C)c(Cc4ccc(C)cc4)c(C)n3n2)cc(OC)c1	nt	nt	14%	nt	nt	nt
Cc1nnc(SCC(=O)NC2CC2)s1	13µM*	9%	1%	-1%	-12%	4%
CCOc1ccccc1N(C)C(=O)c1sc2nc3n(c(=O)c2c1C)CCCC3	nt	nt	0%	nt	nt	nt
Cc1ccc2nc3c(c(Nc4ccc5c(c4)OCCO5)c2c1)CCC3	?	?	?	4.1µM*	-14%	-17%
O=C(NCCCN1CCN(c2ccc(F)cc2)CC1)c1sc2ncccc2c1-n1cccc1	nt	nt	7%	nt	nt	nt

Screening data as filed in PubChem BioAssay.
